Laboratory results from PubChem BioAssay (Tox21).
“And” between values parts separate entries of the source, which are not always exact repeats. Equal entries are not always repeated. Results filed as inconclusive are left out. Where a call stands in place of a potency, no number is given. A number with no mark means an inactive call. The source made the active and inactive calls. Calls come from the whole dose curve; as a rule, active = well fitted cell-killing curve with a large enough effect in the repeat runs; inconclusive = weak or mixed curves, or effect the other way; inactive = flat fitted curve, though single readings scatter.

Key:
[1] = cAMP Responsive Elements (CRE) small molecule antagonists, cell-based qHTS assay: qHTS cell viability counter screen (AID 2060913); note: nearly all actives have a fitted effect of over 40% in size
How it was run: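 Cytotoxicity read in the same wells as the CRE-bla HEK293T antagonist assay: after 3 h compound with 0.25 uM NKH477 final and 2 h beta-lactamase substrate, CellTiter-Glo luminescence measured.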

[2] = cAMP Responsive Elements (CRE) small molecule agonists, cell-based qHTS assay: qHTS cell viability counter screen (AID 2060914);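 note: viability read after 3 h of compound exposure; nearly all actives have a fitted effect of over 50% in size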
How it was run: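 CRE-bla HEK 293T cells, plated 18 h at 37 °C, were exposed to compounds for 3 h at 37 °C/5% CO2. Viability was then measured in the same wells by CellTiter-Glo luminescence after 30 min at room temperature.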

SMILES | Potency [1] | Potency [2] | viability change, negative = cytotoxic [1] | activity change, negative = cytotoxicity [2]
O=C1N(c2ccccc2)c2ccccc2C1(Cc1ccncc1)Cc1ccncc1 | inactive | inactive | – | –
OC[C@@H](O)[C@@H](O)CO | inactive | inactive | – | –
O=C1C(O)=C(O)C(=O)C(O)=C1O | inactive | inactive | – | –
CC(=O)OCC(=O)[C@@]12OC(C)(C)O[C@@H]1C[C@H]1[C@@H]3C[C@H](F)C4=CC(=O)C=C[C@]4(C)[C@@]3(F)[C@@H](O)C[C@@]12C | inactive | inactive | – | –
COc1cc(OC)c2ccc(=O)oc2c1 | inactive | inactive | – | –
OCc1ccc(Cl)cc1Cl | inactive | inactive | – | –
CCCC(=O)C(C)=O | inactive | inactive | – | –
Oc1c(I)cc(Cl)c2cccnc12 | inactive | inactive | – | –
O=C(O)c1cc(-c2ccc(F)cc2F)ccc1O | inactive | inactive | – | –
C[C@](N)(Cc1ccc(O)cc1)C(=O)O | – | – | -1.28% [at 8.39 µM] | -8.98% [at 8.39 µM]
CCN(CC)c1ccc(C=O)cc1 | inactive | inactive | – | –
CCC(C(=O)O)c1ccc(N2Cc3ccccc3C2=O)cc1 (stereo not given) | inactive | inactive | – | –
COc1cc(C)cc(O)c1 | inactive | inactive | – | –
CCN(CC)CCNC(=O)COc1ccc(OC)cc1 | inactive | inactive | – | –
C=CN1CCCC1=O | inactive | inactive | – | –
COCC(=O)Nc1c(I)c(C(=O)NCC(O)CO)c(I)c(C(=O)N(C)CC(O)CO)c1I (stereo not given) | inactive | inactive | – | –
N[C@H](C(=O)O)c1ccc(O)cc1 | – | – | 2.5% [at 18.9 µM] | -13.1% [at 18.9 µM]
O=C1OC(=O)c2c(Cl)c(Cl)c(Cl)c(Cl)c21 | inactive | inactive | – | –
O=C(O)c1ccccc1OP(=O)(O)O | inactive | inactive | – | –
C=CC(=O)NC(C)(C)C | inactive | inactive | – | –
CC(C)CCCO | inactive | inactive | – | –
Oc1ccc(CCNCCCCCCNCCc2ccccc2)cc1O | inactive | inactive | – | –
NC[C@H]1O[C@H](O[C@H]2[C@H](O)[C@@H](O[C@H]3O[C@H](CO)[C@@H](O)[C@H](N)[C@H]3O)[C@H](N)C[C@@H]2N)[C@H](O)[C@@H](O)[C@@H]1O | – | – | -0.639% [at 8.39 µM] | 14.7% [at 8.39 µM]
O=S(=O)(O)c1ccc2ccccc2c1 | inactive | inactive | – | –
CC(=O)c1ccc(O)c(C(N)=O)c1 | inactive | inactive | – | –
Cc1ccc(Cl)cc1N | inactive | inactive | – | –
CCC(CC)Nc1ccc(C)c(C)c1 | inactive | inactive | – | –
CN1CCCN=C1COC(=O)C(O)(c1ccccc1)C1CCCCC1 (stereo not given) | inactive | inactive | – | –

SMILES | Potency [1] | Potency [2] | viability change, negative = cytotoxic [1] | activity change, negative = cytotoxicity [2]
CC(COc1ccccc1)NC(C)C(O)c1ccc(O)cc1 (stereo not given) | inactive | inactive | – | –
CCCCCCCCc1ccc(S(=O)(=O)O)cc1 | inactive | inactive | – | –
CCOC(=O)CCCCCCCCC(=O)OCC | inactive | inactive | – | –
O=C=NCC1CCCC(CN=C=O)C1 (stereo not given) | inactive | inactive | – | –
Nc1cc(C(=O)O)ccc1Cl | inactive | inactive | – | –
CC1=NN(c2ccc(S(=O)(=O)O)cc2)C(=O)C1 | inactive | inactive | – | –
CCCC(=O)OC[C@@H](OC(=O)CCC)[C@@H](OC(=O)CCC)[C@H](Cn1c2nc(=O)[nH]c(=O)c-2nc2cc(C)c(C)cc21)OC(=O)CCC | inactive | inactive | – | –
O=C(O)CC(C(=O)O)S(=O)(=O)O (stereo not given) | inactive | inactive | – | –
C=C(C)C(=O)OCCC[Si](OC)(OC)OC | inactive | inactive | – | –
CN1CCN(CCCN2c3ccccc3Sc3ccc(S(=O)(=O)N(C)C)cc32)CC1 | inactive | inactive | – | –
Clc1ccc2c(c1)CCc1cccnc1C2=C1CCNCC1 | inactive | inactive | – | –
CCCCCCCC(C)=O | inactive | inactive | – | –
CC(C)(C)C(=O)Oc1ccc(S(=O)(=O)Nc2ccccc2C(=O)NCC(=O)O)cc1 | inactive | inactive | – | –
CCCCC(CC)COP(=O)(O)OCC(CC)CCCC (stereo not given) | inactive | inactive | – | –
C=CCOC(=O)C(=C)C | inactive | inactive | – | –
Nc1ccccc1Nc1ccccc1 | inactive | inactive | – | –
CCOC(=O)CC1(C)OCC(C)O1 (stereo not given) | inactive | inactive | – | –
CCNC(=O)/C=C/c1cccc(Br)c1 | inactive | inactive | – | –
CCN(CC)CCCC(C)Nc1ccnc2cc(Cl)ccc12 (stereo not given) | – | – | 4.94% [at 8.39 µM] and -2.8% [at 18.9 µM] | -0.2% [at 8.39 µM] and -0.0045% [at 18.9 µM]
Cn1c(=O)c2c(ncn2C)n(C)c1=O | inactive | inactive | – | –
COc1ccccc1N1CCN(CC(O)COc2cc(OC)c(OC)c(OC)c2)CC1 (stereo not given) | inactive | inactive | – | –
OCCNCc1ccccc1 | inactive | inactive | – | –
CCCCN1C(=O)[C@@H]([C@H](O)C2CCCCC2)NC(=O)C12CCN(Cc1ccc(Oc3ccc(C(=O)O)cc3)cc1)CC2 | inactive | inactive | – | –
O=C(O)CONC(=O)c1ccccc1 | inactive | inactive | – | –
Cc1ccc(C=O)cc1 | inactive | inactive | – | –
CC(C)(CO)[C@@H](O)C(=O)NCCCO | inactive | inactive | – | –
CC(=O)c1sc(C)nc1C | inactive | inactive | – | –
